Assay results as given in PubChem BioAssay (Tox21).
Inconclusive results are not listed. The source made the active and inactive calls. Calls come from the whole dose curve; as a rule, active = well fitted curve in the direction sought with a large enough effect in the repeat runs; inconclusive = weak or mixed curves; inactive = no such curve, though single readings can be large; an effect the other way counts as inactive or inconclusive.

What was measured:
[1] = qHTS RealTime-Glo MT Cell Viability Assay in HepG2 cells - 24 hour (AID 1224867); note: nearly all actives have a fitted effect of over 50% in size
Procedure, shortened: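 HepG2 cells (600/well) were dispensed with RealTime-Glo reagents, incubated 5 h at 37 °C, then treated with compounds in DMSO for up to 40 h. Nonlytic NanoLuc luminescence reflecting viable cells was read at each stated time point.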

[2] = qHTS RealTime-Glo MT Cell Viability Assay in HEK293 cells - 32 hour (AID 1224868); note: top concentration of the series differs between compounds; nearly all actives have a fitted effect of over 50% in size
Procedure, shortened: (§1)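 HEK293 cells seeded with NanoLuc/prosubstrate reagent, rested 5 h at 37 C, then dosed and kept at 37 C up to 40 h. Nonlytic real-time luminescence from viable cells read at 0, 8, 16, 24, 32 and 40 h.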

[3] = A CellTox Green Cytotoxicity Assay to monitor cytotoxicity in HEK293 cells - 0 hour (AID 1224869); note: nearly all actives have a fitted effect of over 50% in size
Procedure, shortened: (§2)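 Cytotoxicity was tracked continuously in HEK293 cells by a DNA-binding dye excluded from viable cells. Compounds were transferred in DMSO 5 h after seeding; fluorescence was recorded at intervals up to 40 h.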

[4] = qHTS RealTime-Glo MT Cell Viability Assay in HepG2 cells - 40 hour (AID 1224870); note: nearly all actives have a fitted effect of over 50% in size
Procedure, shortened: (§3)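 HepG2 cells mixed with RealTime-Glo MT reagents (NanoLuc plus cell-permeant prosubstrate) were seeded at 600 cells/well, incubated 5 h at 37 C/5% CO2, then pinned with compounds in DMSO; nonlytic luminescence tracked viability during 40 h treatment.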

[5] = A CellTox Green Cytotoxicity Assay to monitor cytotoxicity in HEK293 cells - 40 hour (AID 1224871); note: nearly all actives have a fitted effect of over 45% in size
Procedure, shortened: as §2

[6] = qHTS RealTime-Glo MT Cell Viability Assay in HEK293 cells - 16 hour (AID 1224872)
Procedure, shortened: as §1

[7] = qHTS RealTime-Glo MT Cell Viability Assay in HepG2 cells - 8 hour (AID 1224873); note: nearly all actives have a fitted effect of over 55% in size
Procedure, shortened: as §3

[8] = qHTS RealTime-Glo MT Cell Viability Assay in HEK293 cells - 40 hour (AID 1224874); conditions: RealTime-Glo luminescence, stronger effect = lower value; note: nearly all actives have a fitted effect of over 50% in size
Procedure, shortened: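 Nonlytic bioluminescent viability monitoring. HEK293 at 600 cells/well with reagent; 5 h settle; compound transfer by pintool; plates held at 37 C and read at set time points.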

[9] = A CellTox Green Cytotoxicity Assay to monitor cytotoxicity in HEK293 cells - 24 hour (AID 1224875); note: series mostly up to about 77 µM; nearly all actives have a fitted effect of over 45% in size
Procedure, shortened: as §2

[10] = A CellTox Green Cytotoxicity Assay to monitor cytotoxicity in HepG2 cells - 16 hour (AID 1224876); note: nearly all actives have a fitted effect of over 45% in size
Procedure, shortened: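 Real-time, homogeneous cytotoxicity readout: dead-cell DNA staining by CellTox Green in HepG2 monolayers, fluorescence measured at timed intervals up to 40 h of continuous compound exposure.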
% is set by controls: 0 for no effect and ±100 for the full control effect.

O=C1CC2(CCCC2)CC(=O)N1CCNCC1COc2ccccc2O1 (stereo not given)
inactive: outcome [1] | outcome [2] | outcome [3] | outcome [4] | Potency [5] | outcome [6] | outcome [7] | max response [8] -2.45% | Potency [9] | Potency [10]

C[C@@H]1NC(=O)[C@@H](N)CNC(=O)[C@H](C2CCNC(N)=N2)NC(=O)/C(=C/NC(N)=O)NC(=O)[C@H](CNC(=O)C[C@@H](N)CCCN)NC1=O (stereo not given in full)
inactive: activity change, negative = cytotoxicity [1] 4.49% [at 0.29 µM] | activity change, negative = cytotoxic [2] 0.857% [at 0.29 µM] | cytotoxicity [3] 0.414% [at 0.29 µM] | activity change, negative = cytotoxic [4] 3.51% [at 0.29 µM] | cytotoxicity increase [5] 21.6% [at 0.29 µM] | activity change, negative = cytotoxicity [6] 0.93% [at 0.29 µM] | viability change, negative = cytotoxic [7] 3.98% [at 0.29 µM] | max response [8] 0.0952% | activity change [9] 19.3% [at 0.29 µM, stronger effect = higher value] | cytotoxicity increase [10] -2.83% [at 0.29 µM]

C=CCn1cc[n+](C)c1
inactive: outcome [1] | outcome [2] | outcome [3] | outcome [4] | Potency [5] | outcome [6] | outcome [7] | max response [8] -3.76% | Potency [9] | Potency [10]

CCCC(C)C(O)CC (stereo not given)
inactive: outcome [1] | outcome [2] | outcome [3] | outcome [4] | Potency [5] | outcome [6] | outcome [7] | max response [8] 14.3% | Potency [9] | Potency [10]

O=CN1CCCCC1
inactive: outcome [1] | outcome [2] | outcome [3] | outcome [4] | Potency [5] | outcome [6] | outcome [7] | max response [8] 1.3% | Potency [9] | Potency [10]

C=CC(=O)CC
inactive: outcome [1] | outcome [2] | outcome [3] | outcome [4] | Potency [5] | outcome [6] | outcome [7] | max response [8] 0.33% | Potency [9] | Potency [10]

CCCCCCCCOCCC#N
inactive: outcome [1] | outcome [2] | outcome [3] | outcome [4] | Potency [5] | outcome [6] | outcome [7] | max response [8] -1.56% | Potency [9] | Potency [10]

N#CC1(N)CCCCC1
inactive: outcome [1] | outcome [2] | outcome [3] | outcome [4] | Potency [5] | outcome [6] | outcome [7] | max response [8] 6.54% | Potency [9] | Potency [10]

CC(C)(C)C(=O)CC(=O)C(C)(C)C
inactive: outcome [1] | outcome [2] | outcome [3] | outcome [4] | Potency [5] | outcome [6] | outcome [7] | max response [8] -12.1% | Potency [9] | Potency [10]

CCCCCC(=O)CC
inactive: outcome [1] | outcome [2] | outcome [3] | outcome [4] | Potency [5] | outcome [6] | outcome [7] | max response [8] 19.7% | Potency [9] | Potency [10]

CN(C)CCc1c[nH]c2ccc(C[C@H]3COC(=O)N3)cc12
inactive: outcome [1] | outcome [2] | outcome [3] | outcome [4] | Potency [5] | outcome [6] | outcome [7] | max response [8] 2.27% | Potency [9] | Potency [10]

Nc1ccc(C(=O)NCC(=O)O)cc1
inactive: outcome [1] | outcome [2] | outcome [3] | outcome [4] | Potency [5] | outcome [6] | outcome [7] | max response [8] -0.411% | Potency [9] | Potency [10]

COC(=O)c1ccccc1Cl
inactive: outcome [1] | outcome [2] | outcome [3] | outcome [4] | Potency [5] | outcome [6] | outcome [7] | max response [8] 2.48% | Potency [9] | Potency [10]

O=C(O)P(=O)(O)O
inactive: outcome [1] | outcome [2] | outcome [3] | outcome [4] | Potency [5] | outcome [6] | outcome [7] | max response [8] 10.7% | Potency [9] | Potency [10]

Cc1cc(C)c(N)c(Cl)c1
inactive: outcome [1] | outcome [2] | outcome [3] | outcome [4] | Potency [5] | outcome [6] | outcome [7] | max response [8] 2.65% | Potency [9] | Potency [10]

CCN1CCN(C(=O)N[C@@H](C(=O)N[C@@H]2C(=O)N3[C@@H]2SC(C)(C)[C@H]3C(=O)O)c2ccccc2)C(=O)C1=O
inactive: outcome [1] | outcome [2] | outcome [3] | outcome [4] | Potency [5] | outcome [6] | outcome [7] | max response [8] 1.08% | Potency [9] | Potency [10]

CCC(=O)OCCOc1ccccc1
inactive: outcome [1] | outcome [2] | outcome [3] | outcome [4] | Potency [5] | outcome [6] | outcome [7] | max response [8] 5.48% | Potency [9] | Potency [10]

CC(=O)O[C@@H]1CC2C3CCc4cc(OC(=O)c5ccccc5)ccc4C3CCC2(C)[C@H]1OC(C)=O (stereo not given in full)
inactive: outcome [1] | outcome [2] | outcome [3] | outcome [4] | Potency [5] | outcome [6] | outcome [7] | max response [8] 0.184% | Potency [9] | Potency [10]

Cc1cc(=O)oc2cc(O[C@@H]3SC[C@@H](O)[C@H](O)[C@H]3O)ccc12
inactive: outcome [1] | outcome [2] | outcome [3] | outcome [4] | Potency [5] | outcome [6] | outcome [7] | max response [8] -5.1% | Potency [9] | Potency [10]
